# Results filed as inconclusive are left out. Active and inactive are the calls of the source. Rule for the calls: active = hit-call score of the fitted dose curve at least 0.9, where 1 is the maximum; inconclusive = response in the unintended direction; inactive = score below 0.9.
# Molecular target: THRB (gene 7068) (UniProt P10828)
# Assay: TOX21_TRB_BLA_Antagonist_Followup_ratio: Tox21 Thyroid Hormone Receptor beta Antagonism Beta-lactamase (BLA) Follow-Up Assay, Ratio (AID 2283958)
# Excerpt: The GeneBLAzer TRb-UAS-bla HEK293T assay kit for human TRb (ThermoFisherScientific Catalog No. K1684) was used as a secondary assay for specificity (TRb-bla).This assay contained the ligand-binding domain (LBD) of the human TRb fused to the DNA-binding domain of GAL4 stably integrated in the GeneBLAzer UAS-bla HEK293Tcell line. The reporter gene, b-lactamase, is under the transcriptional control of a UAS that binds the GAL4 DNA-binding domain. A cell viability assay was run in parallel for these cells as well using the CellTiter-Glo viability assay kit.TOX21_TRB_BLA_Antagonist_Followup_ratio is an assay readout measuring reporter gene via receptor activity and designed using inducible reporter (beta lactamase induction) detected with GAL4 b-lactamase reporter gene. The signal is derived from the ratio of cleaved (ch2) to uncleaved (ch1) reporter gene substrate used as the measure of target activity.Data from the assay component TOX21_TRB_BLA_Antagonist_Followup_ratio was analyzed into 1 assay endpoint. This assay endpoint, TOX21_TRB_BLA_Antagonist_Followup_ratio, was analyzed in the positive analysis fitting direction relative to DMSO as the negative control and baseline of activity. Using a type of inducible reporter, loss-of-signal activity can be used to understand changes in the reporter gene as they relate to the gene THRB. Furthermore, this assay endpoint can be referred to as a primary readout, because this assay has produced multiple assay endpoints and this ratio serves a reporter gene function to understand target activity. To generalize the intended target to other relatable targets, this assay endpoint is annotated to the nuclear receptor intended target family, where the subfamily is non-steroidal.
# Cell Media Required: Growth (90% DMEM/F-12, 10% Fetal Bovine Calf Serum, 100U/ml Penicillin, 100 ug/ml Streptomycin), Assay (10ng/mL sodium selenite, 10 ug/mL humanapo-transferrin, 10 uM ethanolamine, 10 ug/mL insulin, 500 ug/mL bovine serum albumin (BSA))Assay Protocol: TRb-bla cells were dispensed at 3,000 cells/well in 5 uL of the assay medium containing phenol red-free DMEM with 2% charcoal-stripped FBS in 1,536-well black-wall/clear-bottom plates using an FRD. After 5-h incubation at 37C/5% CO2 for cell attachment to the well bottom, 23nL of follow-up compounds dissolved in DMSO, 11 concentrations in triplicate, and the positive control (T3; agonist format) were transferred to the assay plates using a Pintool station. The assay plates were incubated at 37C/5% CO2 for 18h. One microliter LiveBLAzer FRET-B/G CCF4-AM substrate was added to each well using an FRD. After 2-h incubation at room temperature, the fluorescence intensity was measured using an Envision plate reader. Data were expressed as the ratio of 460:530nm. The cytotoxicity of the compounds was measured in the same plates by adding 4 uL of CellTiter-Glo reagent to each well and incubating the plates at room temperature for 30 min. The luminescence intensity was measured using a ViewLux plate reader.For the luciferase reporter gene assay, 5 uL/well (agonist format) and 4 uL/well (antagonist format) ONE-Glo reagent (Promega Corporation) was added using an FRD and after 30-min incubation at room temperature, the luminescence intensity was measured using a ViewLux plate reader. Data were expressed as relative fluorescence units (cell viability assay) and relative luminescence units (luciferase reporter assay).
# Chain of THRB (gene 7068) (P10828 whole entry, looked up): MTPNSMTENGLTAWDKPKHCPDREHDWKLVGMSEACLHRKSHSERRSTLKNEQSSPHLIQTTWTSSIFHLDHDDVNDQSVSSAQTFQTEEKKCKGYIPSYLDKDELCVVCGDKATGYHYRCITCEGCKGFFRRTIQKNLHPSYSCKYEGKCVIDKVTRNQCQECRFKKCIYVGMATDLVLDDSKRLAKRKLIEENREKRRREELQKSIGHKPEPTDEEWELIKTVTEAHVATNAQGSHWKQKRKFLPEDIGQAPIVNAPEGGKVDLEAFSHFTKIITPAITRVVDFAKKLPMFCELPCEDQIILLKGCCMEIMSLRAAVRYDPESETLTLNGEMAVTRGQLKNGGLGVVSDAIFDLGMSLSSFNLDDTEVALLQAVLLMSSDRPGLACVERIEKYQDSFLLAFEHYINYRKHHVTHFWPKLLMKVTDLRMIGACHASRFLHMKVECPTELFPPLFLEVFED
Structure (SMILES),outcome,AC50
NNc1nnc(Cc2ccncc2)c2ccccc12,inactive,–
Cc1ccc(Nc2nccc(N(C)c3ccc4c(C)n(C)nc4c3)n2)cc1S(N)(=O)=O,–,14.7 µM (active)
COc1cc(NCc2ccc3nc(N)nc(N)c3c2C)cc(OC)c1OC,inactive,–
COc1ccc2c(c1)N(C[C@H](C)CN(C)C)c1ccccc1S2,inactive,–
O=c1[nH]c(=O)n([C@H]2C[C@H](O)[C@@H](CO)O2)cc1C(F)(F)F,inactive,–
O=C1c2ccccc2-c2n[nH]c3cccc1c23,inactive,–
Cc1nc2ccc(CN(C)c3ccc(C(=O)N[C@@H](CCC(=O)O)C(=O)O)s3)cc2c(=O)[nH]1,inactive,–
CC(=O)OCC(=O)[C@H]1CC[C@H]2[C@@H]3CCC4=CC(=O)CC[C@]4(C)[C@H]3CC[C@]12C,inactive,–
COC(=O)Nc1nc2ccc(S(=O)c3ccccc3)cc2[nH]1 (stereo unspecified),inactive,–
O=C1OC(OC(=O)c2cccnc2Nc2cccc(C(F)(F)F)c2)c2ccccc21 (stereo unspecified),inactive,–
CN1CCCC(CC2c3ccccc3Sc3ccccc32)C1 (stereo unspecified),inactive,–
CCCCCCC[N+](CC)(CC)CCCCc1ccc(Cl)cc1,inactive,–
O=C(O)c1cccnc1Nc1cccc(C(F)(F)F)c1,inactive,–
C/C=C1/C(=O)C[C@H]2[C@@H]3CCC4=CC(=O)CC[C@]4(C)[C@H]3CC[C@]12C,inactive,–
C#C[C@]1(O)CC[C@H]2[C@@H]3CCC4=C(CCC(=O)C4)[C@H]3CC[C@@]21C,inactive,–
CC(=O)O[C@@]12CO[C@@H]1C[C@H](O)[C@@]1(C)C(=O)[C@H](O)C3=C(C)[C@@H](OC(=O)[C@H](O)[C@@H](NC(=O)OC(C)(C)C)c4ccccc4)C[C@@](O)([C@@H](OC(=O)c4ccccc4)[C@H]21)C3(C)C,inactive,–
